# ± gives the standard deviation of the averaged measurements.
# Test system: AEK1 (Tb927.3.2440)
# Assay: percent reduction in TR-FRET probe signal relative to DMSO control; higher = stronger displacement of ATP-site probe (binding)
# Details: 1 µM; incubation time 1 h
row,Structure (SMILES),percent reduction in TR-FRET probe signal [%]
1,C=CC(=O)Nc1cccc(Oc2nc(Nc3ccc(N4CCN(C)CC4)cc3)ncc2Cl)c1,1.06 ± 9.5
2,Oc1c(F)cc(-c2cnccc2-c2ccc(N3CCOCC3)cc2)cc1F,8.04 ± 13
3,NC(=O)Nc1sc(-c2ccc(F)cc2)cc1C(N)=O,10.6 ± 8.8
4,OCCn1cc(-c2ccc3c(c2)CC/C3=N\O)c(-c2ccncc2)n1,-6.91 ± 7.5
5,Cl.Cl.c1cc(-c2cnn3cc(-c4ccc(OCCN5CCCCC5)cc4)cnc23)ccn1 [Dorsomorphin 2HCl],-8.77 ± 4.9
6,Cc1c(Cn2c(C)nc3c(C(=O)O)cc(N4CCOCC4)cc32)cccc1C(F)(F)F,1.17 ± 7.4
7,Cl.Cl.O=S(=O)(NCCNC/C=C/c1ccc(Br)cc1)c1cccc2cnccc12,9.74 ± 13
8,CNC(=O)c1cc(COc2nnc(Nc3ccc(Cl)cc3)c3ccoc23)ccn1 [Telatinib],-1.95 ± 4.8
9,Cn1cnc(N)c2ncnc1-2 [3-Methyladenine (3-MA)],-2.13 ± 5.3
10,COCCOc1ccc2c(c1)ncn2-c1ccc2cccc(N3CCC(N)CC3)c2n1,24.4 ± 7.1
11,Cc1cc(O)c2c(c1)C(=O)c1cccc(O)c1C2=O [Chrysophanic Acid],6.22 ± 14
12,CC(=O)c1c(C)c2cnc(Nc3ccc(N4CCNCC4)cn3)nc2n(C2CCCC2)c1=O.Cl,-16.8 ± 5.1
13,O=c1ccc2ccc(O)c(O)c2o1 [Daphnetin],-1.13 ± 8.9
14,Cn1cc(C=C2C(=O)Nc3cccnc32)c2ccccc21,-3.06 ± 6
15,CN1CCN(c2ccc(-c3ccncc3-c3cc(F)c(O)c(F)c3)cc2)CC1,1.75 ± 5.2
16,O=C(Nc1cccc(Nc2ncc(Br)c(NCCc3cnc[nH]3)n2)c1)N1CCCC1,52.9 ± 12
17,CNS(=O)(=O)C[C@H]1CC[C@H](N(C)c2ncnc3[nH]ccc23)CC1.O=C(O)/C=C\C(=O)O [Oclacitinib],6.94 ± 17
18,Cc1nc(NC(=O)N2CCC[C@H]2C(N)=O)sc1-c1ccnc(C(C)(C)C(F)(F)F)c1,0.68 ± 7.1
19,CN(c1ncccc1CNc1nc(Nc2ccc3c(c2)CC(=O)N3)ncc1C(F)(F)F)S(C)(=O)=O,46.8 ± 0.66

row,Structure (SMILES),percent reduction in TR-FRET probe signal [%]
1,CCCNC(=O)c1cn2ncnc(Nc3cc(C(=O)NC4CC4)ccc3C)c2c1C,10.5 ± 8.4
2,C=CC(=O)Nc1cccc(Sc2nc(Nc3ccc(N4CCN(C)CC4)cc3)ncc2Cl)c1,3.76 ± 18
3,O=C(Nc1cccnc1)c1cc(-c2ccnc(F)c2)ccc1OCc1ccccc1,-0.16 ± 3.2
4,CC(C)[C@H](CO)Nc1nc(Nc2cccc(Cl)c2)c2ncn(C(C)C)c2n1 [Purvalanol A],4.44 ± 18
5,Cc1nc(NC(=O)N2CCC[C@H]2C(N)=O)sc1-c1csc(C(C)(C)C)n1,3.71 ± 6.7
6,Cl.O=S(=O)(c1cccc2cnccc12)N1CCCNCC1 [Fasudil (HA-1077) HCl],4.93 ± 2
7,COc1cc(Nc2ncc(F)c(Nc3ccc4c(n3)NC(=O)C(C)(C)O4)n2)cc(OC)c1OC [R406 (free base)],87.4 ± 6
8,O=C(NC1CCNCC1)c1n[nH]cc1NC(=O)c1c(Cl)cccc1Cl,-2.75 ± 9.5
9,CCn1c(N)c(C(=O)NC)c(=O)c2ccc(C#C[C@@](C)(O)COC)nc21,10.3 ± 4.8
10,CN1CCC(CNc2ccc3ncc(-c4cccc(OC(F)(F)F)c4)n3n2)CC1 [SGI-1776 free base],30 ± 15
11,Cc1csc(-c2nnc(Nc3ccc(Oc4ncccc4-c4ccnc(N)n4)cc3)c3ccccc23)c1,55.7 ± 11
12,CCOc1cc(N2CCC(O)CC2)ccc1Nc1ncc2c(n1)N(C)c1ccccc1C(=O)N2C,-8.09 ± 7.7
13,COc1ccc(F)c(F)c1C(=O)c1cnc(NC2CCN(S(C)(=O)=O)CC2)nc1N,4.07 ± 8.4
14,CCNC(=O)Nc1ccc(-c2nc3c(c(N4CCOC[C@@H]4C)n2)CCN(C2COC2)C3)cc1,13.6 ± 12
15,C[C@@H]1CCN(C(=O)CC#N)C[C@@H]1N(C)c1ncnc2[nH]ccc12,5.48 ± 7.8
16,Cc1c(NC(=O)c2ccc(C(C)(C)C)cc2)cccc1-c1cn(C)c(=O)c(Nc2ccc(C(=O)N3CCOCC3)cc2)n1,-8 ± 7.8
17,Nc1ccc(C(=O)Nc2cccc(-c3nc(N4CCOCC4)c4oc5ncccc5c4n3)c2)cn1,-7.4 ± 3
18,O=C(Cc1ccc(-c2ccc(OCCN3CCOCC3)cc2)cn1)NCc1ccccc1,-1.26 ± 9
19,N#Cc1ccc2[nH]c(O)c(-c3ccc(CN4CCOCC4)cn3)c2c1,-12.4 ± 8.1
